The supplement of paper PMC3616981
± gives the standard deviation of the averaged measurements.

Compound: CC(C)c1cccc(C(C)C)c1N1C(=O)c2ccc(O)cc2C1=O
Test: BioMAP readout fold decrease vs vehicle (vehicle/treated); higher = stronger decrease of the readout vs vehicle (values <1 mean increase)
Experimental: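 BioSeek BioMAP human primary cell (co-)culture systems (3C, 4H, LPS, SAg, BE3C, CASM3C, hDFCGF, KF3CT) treated with 5HPP-33 at 1.48, 4.44, 13.3 and 40 µM. Read-outs are protein levels by ELISA, proliferation and SRB total protein. Duplicate rows per assay are averaged as replicates. Tested in ToxCast Phase II for this study; exposure time not stated.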
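Also: Co-cultures of keratinocytes, bronchial epithelial and smooth muscle cells, fibroblasts, HUVECs and PBMCs under stimuli like LPS, TNF-α, IFN-γ, IL-1β, TGF-β or EGF, SRB reflecting cytotoxicity.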

Target | BioMAP readout fold decrease (1.48 µM) | BioMAP readout fold decrease (4.44 µM) | BioMAP readout fold decrease (13.3 µM) | BioMAP readout fold decrease (40 µM)
3C_IL8 | 0.994 ± 0.019 | 0.925 ± 0.011 | 0.7655 ± 0.0039 | 1.132 ± 0.0075
SAg_Proliferation | 1.22 ± 0.15 | 1.7 ± 0.1 | 1.76 ± 0.053 | 10.3 ± 0.41
3C_MIG | 1.004 ± 0.0083 | 1.01 ± 0.0047 | 1 ± 0.012 | 1.09 ± 0.016
SAg_CD38 | 1.01 ± 0.025 | 1.34 ± 0.061 | 2.26 ± 0.16 | 5.07 ± 0.81
4H_MCP1 | 1.01 ± 0.026 | 0.699 ± 0.023 | 0.623 ± 0.0095 | 1.43 ± 0.071
BE3C_IP10 | 1.1 ± 0.12 | 1.15 ± 0.0028 | 1.65 ± 0.029 | 3.38 ± 0.11
LPS_PGE2 | 0.966 ± 0.071 | 0.863 ± 0.057 | 0.841 ± 0.037 | 0.776 ± 0.044
SAg_PBMCCytotoxicity | 0.998 ± 0.065 | 1.01 ± 0.078 | 0.879 ± 0.028 | 0.894 ± 0.028
LPS_SRB | 0.935 ± 0.012 | 1.032 ± 0.0086 | 1.277 ± 0.0063 | 1.87 ± 0.066
BE3C_MMP1 | 1.073 ± 0.0092 | 1.01 ± 0.017 | 0.9184 ± 0.0038 | 0.854 ± 0.0042
3C_TissueFactor | 0.903 ± 0.018 | 0.906 ± 0.021 | 0.943 ± 0.014 | 1.43 ± 0.2
CASM3C_TissueFactor | 1.0008 ± 0.00028 | 1.023 ± 0.0054 | 1.04 ± 0.026 | 1.22 ± 0.015
hDFCGF_VCAM1 | 1.18 ± 0.2 | 1.32 ± 0.063 | 2.03 ± 0.15 | 4.4 ± 0.3
LPS_TNFa | 0.955 ± 0.077 | 0.923 ± 0.036 | 1.26 ± 0.13 | 1.56 ± 0.35
3C_uPAR | 1.13 ± 0.03 | 1.15 ± 0.053 | 1.43 ± 0.1 | 2.6 ± 0.15
KF3CT_SRB | 1.012 ± 0.0046 | 1.011 ± 0.0045 | 1.0454 ± 0.00028 | 1.53 ± 0.21
3C_Proliferation | 1.29 ± 0.074 | 3.56 ± 0.043 | 6.1 ± 0.28 | 7.03 ± 0.41
LPS_IL8 | 1.07 ± 0.0052 | 0.942 ± 0.0096 | 0.805 ± 0.015 | 1.02 ± 0.053
CASM3C_Proliferation | 1.11 ± 0.024 | 1.58 ± 0.054 | 1.2 ± 0.23 | 2.76 ± 0.16
CASM3C_Thrombomodulin | 0.989 ± 0.031 | 0.942 ± 0.049 | 0.956 ± 0.031 | 1.23 ± 0.078
LPS_VCAM1 | 1.14 ± 0.055 | 1.55 ± 0.14 | 2.13 ± 0.16 | 3.55 ± 0.13
CASM3C_IL6 | 0.923 ± 0.002 | 0.9348 ± 0.0071 | 0.8611 ± 0.001 | 0.752 ± 0.0092
3C_Thrombomodulin | 1.06 ± 0.032 | 0.9983 ± 0.0097 | 0.939 ± 0.01 | 0.984 ± 0.054
4H_Eotaxin3 | 0.9561 ± 0.0065 | 0.875 ± 0.022 | 1.02 ± 0.032 | 4.62 ± 0.098
